# Assay outcomes (PubChem)
# Sampled rows, rich in hits. Any-hit rate of the full collection: about 1.8%.
# TLR9-MyD88 block: inhibitors of human TLR9-MyD88 binding. inhibition, % at 4.98 µM. CHO BLA complementation TLR9-MyD88, CCF4 FRET ratio. 340,000 tested, 0.21% active. AID 504734;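 active means inhibition above the mean over all tested compounds plus 3 SD, cut at about 21% in these data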;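 further: 0% = DMSO only wells and 100% = clavulanate BLA inhibitor control wells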
# NOD2 RIPK2 PPI: blocks binding of human NOD2 to RIPK2; inhibition, % at 4.98 µM; CHO BLA complementation NOD2-RIPK2, CCF4 ratio; O43353; 360,000 tested, 0.38% active; in the data active means inhibition above about 21%;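 further: 0% = vehicle only and 100% = reference blocker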
# Mcl1 Bid PPI: disrupts binding of human Mcl-1 to Bid peptide | Q07820 | TR-FRET Mcl-1/Bid-Dy647 peptide binding, 1536-well | inhibition, % at 21.7 µM | 220,000 tested, 0.97% active | AID 1021;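 active means compounds that cut the binding signal by more than half at the single screening dose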;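 further: His-tagged Mcl-1 with europium anti-His antibody binding Bid BH3 peptide; 0% = Mcl-1 plus peptide wells and 100% = peptide-only wells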
# Mcl1 Noxa PPI: Mcl-1/Noxa interaction inhibition; Q07820; TR-FRET Mcl-1/Noxa peptide binding, 2 h; inhibition, % at 21.7 µM; 220,000 tested, 1.5% active; AID 1022;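 active means compounds that cut the protein-peptide binding signal by more than 50% relative to plate controls in a single-dose test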;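 further: His-tagged Mcl-1 with rhodamine Noxa BH3 peptide and terbium anti-His antibody; 0% = Mcl-1 plus Noxa peptide wells and 100% = peptide-only wells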
# Bim-Mcl-1: human Bim-Mcl-1 interaction inhibition. Bead-based flow cytometry, Bim peptide-Mcl-1 binding. inhibition, % at 10 µM. 190,000 tested, 0.1% active; in the data active means inhibition above about 40%;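 further: 0% = no compound tracer wells and 100% = peptide blocker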
# TLR4 MyD88 comp: inhibitors of human TLR4-MyD88 binding; 200,000 tested, 0.18% active; inhibition, % at 8.4 µM; HeLa CL3-4 TLR4/MyD88 BLA complementation, FRET ratio; O00206+Q99836; AID 861; in the data active means inhibition above about 25%;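 further: 0% = vehicle and 100% = reference inhibitor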
# Target sequence (O00206 whole entry, looked up): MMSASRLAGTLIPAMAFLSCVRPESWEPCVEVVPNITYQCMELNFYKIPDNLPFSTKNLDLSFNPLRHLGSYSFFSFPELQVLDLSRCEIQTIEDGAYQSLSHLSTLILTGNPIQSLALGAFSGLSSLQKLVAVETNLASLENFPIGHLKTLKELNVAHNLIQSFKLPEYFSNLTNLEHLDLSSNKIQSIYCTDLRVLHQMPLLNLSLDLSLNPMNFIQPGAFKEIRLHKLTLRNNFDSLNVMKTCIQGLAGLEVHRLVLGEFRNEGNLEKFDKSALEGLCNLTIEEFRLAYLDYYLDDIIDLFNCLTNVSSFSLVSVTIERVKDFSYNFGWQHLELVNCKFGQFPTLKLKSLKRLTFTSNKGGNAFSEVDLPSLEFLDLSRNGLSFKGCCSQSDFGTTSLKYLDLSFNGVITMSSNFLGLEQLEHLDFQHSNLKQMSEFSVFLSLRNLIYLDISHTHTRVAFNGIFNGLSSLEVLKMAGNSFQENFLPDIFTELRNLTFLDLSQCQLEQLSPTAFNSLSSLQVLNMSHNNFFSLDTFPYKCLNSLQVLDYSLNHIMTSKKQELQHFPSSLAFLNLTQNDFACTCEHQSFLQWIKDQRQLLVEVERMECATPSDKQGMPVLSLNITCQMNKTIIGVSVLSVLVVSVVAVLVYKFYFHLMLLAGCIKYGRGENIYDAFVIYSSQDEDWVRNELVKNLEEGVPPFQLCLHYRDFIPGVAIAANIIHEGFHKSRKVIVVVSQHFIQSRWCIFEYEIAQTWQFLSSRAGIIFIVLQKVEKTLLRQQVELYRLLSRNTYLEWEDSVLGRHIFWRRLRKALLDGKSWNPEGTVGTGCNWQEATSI
# Target sequence (Q99836 whole entry, looked up): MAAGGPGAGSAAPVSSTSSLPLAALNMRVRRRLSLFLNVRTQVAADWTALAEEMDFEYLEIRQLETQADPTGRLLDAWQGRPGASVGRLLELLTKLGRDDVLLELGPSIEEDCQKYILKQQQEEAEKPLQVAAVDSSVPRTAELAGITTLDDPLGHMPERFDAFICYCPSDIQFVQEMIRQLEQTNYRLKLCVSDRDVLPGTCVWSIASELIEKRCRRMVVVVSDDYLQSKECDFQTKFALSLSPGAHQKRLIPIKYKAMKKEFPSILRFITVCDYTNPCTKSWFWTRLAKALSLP
# Active calls of the source: *; x = no result shown.
SMILES,TLR9-MyD88 block,NOD2 RIPK2 PPI,Mcl1 Bid PPI,Mcl1 Noxa PPI,Bim-Mcl-1,TLR4 MyD88 comp
COc1ccc(C)cc1N(C(=O)COc1cccc(F)c1)c1nc2ccccc2s1,-2.4,-0.2,-26.0,11.3,-2.0,4.7
CN(C)C(=O)CS(=O)(=O)c1ccc(Cl)cc1,-4.0,1.1,65.6*,43.7,x,x
O=c1[nH][nH]c2c(N=Cc3ccccc3O)ccc(F)c12,-6.9,4.9,-156.8,94.5*,x,x
COc1ccc(NC(=O)c2sc3nc(-c4cccnc4)ccc3c2N)cc1OC,-4.2,-14.2,-8.0,14.1,x,x
Cc1ccc(C(=O)NCCNC(=O)COc2ccc(C)c(C)c2)cn1,2.7,-7.8,x,x,x,x
COc1cccc(/C=N/Nc2ncnc3c2[nH]c2ccc(C)cc23)c1OC,4.9,0.8,35.2,100.3*,x,x
CCCCNC(=O)C1c2ccccc2C(=O)N(c2ccc(OC)cc2)C1c1ccc(OC)cc1 (stereo not drawn),-5.5,1.1,-25.0,12.5,-1.0,-4.6
COc1ccc(-c2csc(NC(=S)NC(=O)/C=C/c3ccco3)n2)cc1Br,x,-15.9,7.7,65.7*,x,x
Cc1cc(O)c(-c2cc(C(=O)Nc3sc4c(c3C(=O)NCc3ccco3)CCC4)[nH]n2)cc1C,-10.8,-7.3,-47.2,70.5*,x,x
CCn1c(/C=C/c2ccccc2)nc2ccccc21,7.3,-4.8,1.4,22.9,3.0,5.6
Cc1ccc(NC(=O)CN2C(=O)S/C(=C/c3ccc(-c4cccc(C(=O)O)c4)o3)C2=O)cc1,-1.6,-5.0,-31.1,83.0*,2.0,-4.0
O=C(CCN1C(=O)S/C(=C\c2cccs2)C1=O)Nc1nccs1,-6.1,3.8,-42.9,27.9,0.0,2.2
CC(C)(C)c1ccc(OCC(=O)N(Cc2cccs2)C2CCS(=O)(=O)C2)cc1 (stereo not drawn),-4.2,0.7,x,x,x,x
CSc1nc(N(CCO)CCO)c2sc3nc(-c4ccco4)c4c(c3c2n1)CCC4,5.5,3.3,80.0*,106.7*,9.0,0.5
O=C1CCCC2=C1C(c1cn(-c3ccccc3)nc1-c1cccs1)c1c([nH]c(=O)[nH]c1=O)N2 (stereo not drawn),0.2,-9.1,49.7,62.2*,0.0,8.4
c1cc2c(cc1C1CCCCC1)c1c3n2CCCNC3CCC1 (stereo not drawn),6.1,-4.7,-4.3,32.4,-2.0,16.3
Cc1ccc(NC(=O)Nc2sc(=S)n(C)c2C)cc1,0.9,4.9,-22.4,54.5*,0.0,9.8
CC1CN(C(=O)CCNS(=O)(=O)c2ccc(Br)cc2)CC(C)O1 (stereo not drawn),-0.4,-8.3,x,x,x,x
COc1ccc(C(=O)/C=C/c2ccc(N3CCCCC3)c([N+](=O)[O-])c2)cc1,7.9,-4.0,100.4*,7.8,-3.0,3.7
Cc1ccc(N(CC(=O)NCCc2ccccc2)C(=O)CCC(=O)Nc2cc(C)ccn2)cc1,-12.6,3.7,x,x,x,x
Cc1ccc(-c2cc(-c3ccccc3)c(C#N)c(N)n2)o1,0.8,-2.6,18.9,64.6*,-4.0,-8.6
CC1=C(c2ccccc2)[N+](=O)C2(CCCC2)N1[O-],-1.8,-3.2,-3.1,3.8,1.0,-9.3
C=CCN1C(=O)/C(=C2/Sc3ccc(OC)cc3N2C)SC1=Nc1cccc(O)c1,-9.0,1.5,54.0*,58.0*,-1.0,16.6
Nc1ccn([C@@H]2O[C@H](C(=O)N[C@H](CO)Cc3ccccc3)[C@@H](O)[C@H]2O)c(=O)n1,x,-8.2,x,x,x,x
Cc1ccc(C(=O)NN2C(=O)C3C(C2=O)C2C=CC3C23CC3)cc1 (stereo not drawn),4.1,-3.5,-4.9,5.9,-5.0,-17.2
SMILES,TLR9-MyD88 block,NOD2 RIPK2 PPI,Mcl1 Bid PPI,Mcl1 Noxa PPI,Bim-Mcl-1,TLR4 MyD88 comp
CC1CC(C)CN(S(=O)(=O)CCNC(=O)c2ccc3c(c2)OCO3)C1 (stereo not drawn),1.0,9.9,x,x,x,x
COc1ccccc1OCC(=O)NCCCN1CCOCC1,-5.6,-6.5,x,x,x,x
COc1ccc(NC(=O)c2cnn(-c3ccccc3)c2C)cc1,-0.3,-1.4,x,x,x,x
c1ccc(Oc2nc3ccccc3n3cccc23)cc1,9.2,-8.3,67.1*,8.2,-2.0,-3.1
O=C(CSc1nc2scc(-c3ccccc3)c2c(=O)[nH]1)Nc1ccccc1,3.0,-21.6,x,x,x,x
O=c1ccc(-c2ccc(S(=O)(=O)N3CCN(c4ccccc4)CC3)o2)n[nH]1,6.6,-3.8,x,x,x,x
O=C(NC1CCCC1)C(C1CC1)n1c(-c2cc3ccccc3[nH]2)nc2ccccc21 (stereo not drawn),x,0.8,x,x,x,x
CC12CCC(=O)N1C(C(=O)NNC(=O)COc1ccc(Br)cc1)CS2 (stereo not drawn),9.4,2.4,x,x,x,x
CC(=O)Nc1ccc(S(=O)(=O)NCc2ccccn2)cc1,2.2,10.3,91.0*,4.0,0.0,-19.1
O=c1c(=NNc2ccccc2Cl)c(=O)c2ccccc12,-9.8,-3.7,56.8*,33.2,-3.0,11.0
Cc1ccc(C)c(CC(=O)N2CCCCC2c2cc(C(=O)Nc3cccc(C#N)c3)no2)c1 (stereo not drawn),x,12.5,x,x,x,x
O=C(CN1C(=O)/C(=C/c2cccc(Br)c2)SC1=S)Nc1cccnc1,8.0,-2.1,6.2,51.5*,-2.0,-7.8
CCC1CSC(Nc2ccc(C(=O)/C=C/c3cccc(C)c3)cc2)=N1 (stereo not drawn),6.3,-0.8,25.6,85.5*,0.0,-1.1
CCN(CC)c1ccc2c(c1)CCCN2,x,x,-55.3,69.0*,14.0,-7.3
Cc1nnc(-c2cccc(Br)c2)c2cn(-c3ccccc3)nc12,-3.9,3.0,0.8,21.1,0.0,-9.5
CCN(CC)C(=O)c1sc(NC(=O)c2cc(-c3ccc(C)s3)nc3ccccc23)c(C(=O)OC)c1C,-7.7,5.1,11.0,60.8*,0.0,5.1
c1coc(-c2nc(-c3ccco3)c(-c3ccco3)nc2-c2ccco2)c1,8.1,6.2,96.9*,108.5*,0.0,3.0
O=C(NCc1ccco1)c1cccn2c(=O)c3cc4ccccc4cc3nc12,x,x,93.8*,47.2,3.0,18.2
C[N+](C)(C)CCC(=O)N1C/C(=C/c2ccccc2)C(=O)/C(=C\c2ccccc2)C1,3.3,-8.2,x,x,x,x
COc1ccc(-c2csc(NC(C)c3nc4cc(C(=O)NCCCO)ccc4n3Cc3ccc(C)cc3)n2)cc1 (stereo not drawn),-9.3,-6.6,x,x,x,x
N=c1oc2cc(O)ccc2cc1C(=O)Nc1ccccn1,x,x,-20.2,13.4,0.0,-80.1
Nc1ccc(O)c2c1C(=O)c1ccccc1C2=O,-1.7,10.0,-103.9,102.8*,4.0,14.1
CC(C)=C1C(=O)NN(c2ccc(C)c(Cl)c2)C1=O,-10.3,-12.5,-20.2,-12.8,45.0*,-10.4
